{"source": "the supplement of paper PMC10338343", "note": "± gives the standard deviation."}
{"test_system": "EfPiwi piRISC loaded with piRNA #1 (26 nt)", "assay": "pre-steady-state target cleavage rate (min^-1); auxiliary factor: 500 nM Ephydatia muelleri Gtsf1; guide: piRNA #1 5'p-UGAGGUAGUAGGUUGUAUAGUAUCCA; MIWI and MILI are mouse PIWI proteins and EfPiwi is from a freshwater sponge; tags in brackets are library labels; higher = faster piRNA-guided slicing of the target", "method_in_brief": "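Cleave-'n-Seq: 1 nM active affinity-purified piRISC with one synthetic guide and 0.1 nM transcribed, DNA-blocked target RNA library were mixed, with or without 500 nM GTSF1 partner protein, in HEPES–potassium acetate buffer at 33 °C for 0–8 or 0–960 min. Uncleaved targets were sequenced and normalised to depth and to weakly complementary targets, three trials were pooled, and k3 was capped at 0.0001 min^-1. The pre-steady-state cleavage rate was fitted […].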"}
{"sequence": "GGAGUGGAUACUAUACAACCAACUUCCUCA", "pre-steady-state target cleavage rate": "0.00287 ± 0.0019"}
{"sequence": "GGAGACCUAUGAUAUGUACCUACUAUCCUCA", "pre-steady-state target cleavage rate": "< 0.0001"}
{"sequence": "GGAGACCAUACUAUACAAGCCUACUACCUCA", "pre-steady-state target cleavage rate": "0.00453 ± 0.0032"}
{"sequence": "GGAGACCUAUGUAUAGAACCUUCUACCUCA", "pre-steady-state target cleavage rate": "< 0.0001"}
{"sequence": "GGAGUGGAUCCUAUACAACCUACUACCUCA", "pre-steady-state target cleavage rate": "0.111 ± 0.058"}
{"sequence": "GGAGACCAUACUAUACAGACCUACUACCUCA", "pre-steady-state target cleavage rate": "0.0137 ± 0.0061"}
{"sequence": "GGAGACGAUACUAUACAACCUUGUACCUCA", "pre-steady-state target cleavage rate": "0.00308 ± 0.002"}
{"sequence": "GGAGACCUUACUAUACAACACUACUACCUCA", "pre-steady-state target cleavage rate": "0.0118 ± 0.0053"}
{"sequence": "GGAGAGGAUACUAUACAACCUAGUUCCUCA", "pre-steady-state target cleavage rate": "0.00396 ± 0.0022"}
{"sequence": "GGAGACCUAACUAUCCAACCUACUACCUCA", "pre-steady-state target cleavage rate": "0.00727 ± 0.004"}
{"sequence": "GGAGUGGAUACCUAUACAACCUACUACCUCA", "pre-steady-state target cleavage rate": "0.0485 ± 0.018"}
{"sequence": "GGAGACCUAUGAUAUCAACCUACAUGCUCA", "pre-steady-state target cleavage rate": "< 0.0001"}
{"sequence": "GGAGUGGAUACUAUACAACCUACUAGGUCA", "pre-steady-state target cleavage rate": "0.00356 ± 0.002"}
{"sequence": "GGAGACGAUACUAUACAACCUUACUACCUCA", "pre-steady-state target cleavage rate": "0.00805 ± 0.0039"}
{"sequence": "GGAGACCAUACUAUACAACCUACUACGUCA", "pre-steady-state target cleavage rate": "0.0053 ± 0.0015"}
{"sequence": "GGAGUGGAUACUAAACAACCUAGUACCUCA", "pre-steady-state target cleavage rate": "0.00256 ± 0.0016"}
{"sequence": "GGAGACCUUACUAUACAACCUACUAGCUCA", "pre-steady-state target cleavage rate": "0.00255 ± 0.0017"}
{"sequence": "GGAGUGGAUACUAUACAACCUACUACCCA", "pre-steady-state target cleavage rate": "0.00631 ± 0.0022"}
{"sequence": "GGAGAGGAUACUAUACAACCUACUUCCACA", "pre-steady-state target cleavage rate": "0.00373 ± 0.0022"}
{"sequence": "GGAGACCAUACUAUACAACAUACUACCUCA", "pre-steady-state target cleavage rate": "0.00326 ± 0.0021"}
{"sequence": "GGAGACCAUACUAUACAACCUACUACCCUCA", "pre-steady-state target cleavage rate": "0.00445 ± 0.0021"}
{"sequence": "GGAGACCAUACUAUACAACCUAGUACCUGA", "pre-steady-state target cleavage rate": "0.00278 ± 0.0021"}
{"sequence": "GGAGACCUAUCUAUACAACCUACUACCGUCA", "pre-steady-state target cleavage rate": "0.00478 ± 0.0036"}
{"sequence": "GGAGACCUAACUAUACAACGAACUACCUCA", "pre-steady-state target cleavage rate": "< 0.0001"}
{"sequence": "GGAGACCUAACUAUACAACCUUCUACCUGA", "pre-steady-state target cleavage rate": "0.00465 ± 0.0036"}
{"sequence": "GGAGACCUUACUAUACAACCUUCUACCUGA", "pre-steady-state target cleavage rate": "0.00341 ± 0.0028"}
{"sequence": "GGAGUGGAUACUUACAACCUACUACCUCA", "pre-steady-state target cleavage rate": "0.0233 ± 0.011"}
{"sequence": "GGAGACCUUACUAUACAACCUAGUACCUGA", "pre-steady-state target cleavage rate": "0.00509 ± 0.0037"}
{"sequence": "GGAGACCAUACUAUACAACCUACAUGGAGA [g8:g23:cont:t1A]", "pre-steady-state target cleavage rate": "0.00382 ± 0.0038"}
{"sequence": "GGAGACCAUACUAUACAACCUUACUACCUCA", "pre-steady-state target cleavage rate": "0.00561 ± 0.0036"}
{"sequence": "GGAGUGGAUACUAUACAACCUAGUACCUGA", "pre-steady-state target cleavage rate": "0.00271 ± 0.001"}
{"sequence": "GGAGUGGAUACUAAUCAACCUACUACCUCA", "pre-steady-state target cleavage rate": "0.00495 ± 0.0038"}
{"sequence": "GGAGAGGAUAGUAUACAACCUACUUCCUCA", "pre-steady-state target cleavage rate": "0.00319 ± 0.0018"}
{"sequence": "GGAGAGGAUACUAUACAUCCUACUACCACA", "pre-steady-state target cleavage rate": "0.00374 ± 0.0014"}
{"sequence": "GGAGUGGUUACUAUACUACCUACUACCUCA", "pre-steady-state target cleavage rate": "0.00596 ± 0.0023"}
{"sequence": "GGAGUCGAUACUAUACAACCUACUACCUGA", "pre-steady-state target cleavage rate": "0.00547 ± 0.0021"}
{"sequence": "GGAGACGAUACUAUACAACCUACUACGUGA", "pre-steady-state target cleavage rate": "0.00515 ± 0.0026"}
{"sequence": "GGAGUGGAUACUAUACAACCUAGUACGUCA", "pre-steady-state target cleavage rate": "0.00381 ± 0.0014"}
{"sequence": "GGAGACGAUACUAUACAACCUUCUAGCUCA", "pre-steady-state target cleavage rate": "0.00455 ± 0.0027"}
